Results as given in PubChem BioAssay (NCATS).
Results filed as inconclusive are left out. Entries that show only a call come without a potency. Activity calls are given as the source filed them. Calls follow the shape of the dose curve; as a rule, active = well fitted curve in the direction sought with a large enough effect; inconclusive = small, poorly fitted or top-dose-only effect, or another doubt; inactive = no such curve, though single readings can be large; an effect the other way counts as inactive or inconclusive.

Legend:
[1] = biological target: N-terminal Xaa-Pro-Lys N-methyltransferase 1 (Homo sapiens) (UniProt Q9BV86); test: qHTS Assay for Inhibitors of N-terminal methyltransferase 1 (NTMT1): LOPAC validation of the NTMT1 SAHH-coupled ThioGlo3 Assay (AID 1347143);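 also: SAH from peptide methylation measured as thiol fluorescence via SAHH coupling and ThioGlo3; nearly all actives have a fitted effect of over 70% in size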; also: potency is read from the fitted curve at half-maximal effect
Outline: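 In this qHTS pilot against the LOPAC set, 125nM NTMT1 met compounds tested at multiple concentrations, and fluorescence was normalized to background.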

[2] = qHTS of pediatric cancer cell lines to identify multiple opportunities for drug repurposing: Confirmatory screen for A673 cells (AID 1347110);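 also: cells exposed to compound for 48 h before the viability read; nearly all actives have a fitted effect of over 65% in size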; also: potency is read from the fitted curve at half-maximal effect
Outline: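 Forty-eight-hour viability assay. Follow-up compounds ran at 11-point dilutions; positive control bortezomib at 2.3 uM final, neutral control DMSO.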

[3] = qHTS of pediatric cancer cell lines to identify multiple opportunities for drug repurposing: Confirmatory screen for SK-N-MC cells (AID 1347111);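 also: cells exposed to compound for 48 h before the readout; nearly all actives have a fitted effect of over 70% in size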; also: potency is read from the fitted curve at half-maximal effect
Outline: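 Metabolically active cells were quantified by ATP-dependent luminescence (CellTiter-Glo, 15 min at room temperature) following 48 h treatment. Cells had been plated at 500-1,000 per well and settled for 5 h beforehand.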

[4] = qHTS of pediatric cancer cell lines to identify multiple opportunities for drug repurposing: Confirmatory screen for BT-12 cells (AID 1347112); also: nearly all actives have a fitted effect of over 55% in size; also: potency is read from the fitted curve at half-maximal effect
Outline: (§1)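 Cells (500-1,000/well) in growth media were settled 5 h at 37 degrees C, then given compounds for 48 h. Viability was read as CellTiter-Glo luminescence. Primary runs used MIPE at 11 points (0.78 nM-46 µM) and NPC at 8 points (0.59 nM-46 µM); follow-ups used 11 points.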

[5] = qHTS of pediatric cancer cell lines to identify multiple opportunities for drug repurposing: Confirmatory screen for LAN-5 cells (AID 1347113); also: nearly all actives have a fitted effect of over 65% in size; also: potency is read from the fitted curve at half-maximal effect
Outline: as §1

[6] = qHTS of pediatric cancer cell lines to identify multiple opportunities for drug repurposing: Confirmatory screen for DAOY cells (AID 1347114); also: nearly all actives have a fitted effect of over 65% in size
Outline: (§2)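 Viability measured as metabolically active cells via CellTiter-Glo luminescence following 48 hours of compound exposure, 11-point dilutions in confirmatory testing. 500-1,000 cells/well plated 5 hours before dosing; controls were DMSO and 2.3 µM bortezomib.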

[7] = qHTS of pediatric cancer cell lines to identify multiple opportunities for drug repurposing: Confirmatory screen for NB-EBc1 cells (AID 1347115);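 also: cells exposed to compound for 48 h before the viability read; nearly all actives have a fitted effect of over 45% in size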; also: potency is read from the fitted curve at half-maximal effect
Outline: as §1

[8] = qHTS of pediatric cancer cell lines to identify multiple opportunities for drug repurposing: Confirmatory screen for SJ-GBM2 cells (AID 1347116); also: nearly all actives have a fitted effect of over 60% in size
Outline: as §2

[9] = qHTS of pediatric cancer cell lines to identify multiple opportunities for drug repurposing: Confirmatory screen for BT-37 cells (AID 1347117); also: nearly all actives have a fitted effect of over 55% in size; also: potency is read from the fitted curve at half-maximal effect
Outline: as §1

[10] = qHTS of pediatric cancer cell lines to identify multiple opportunities for drug repurposing: Confirmatory screen for TC32 cells (AID 1347118);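 also: cells exposed to compound for 48 h before the read; nearly all actives have a fitted effect of over 65% in size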; also: potency is read from the fitted curve at half-maximal effect
Outline: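 Luminescent CellTiter-Glo read-out of metabolically active TC32 cells after 48 h compound exposure. Primary: MIPE 11-point, 0.78 nM–46 µM; NPC 8-point, 0.59 nM–46 µM. Confirmatory: 11-point dilutions.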

[11] = qHTS of pediatric cancer cell lines to identify multiple opportunities for drug repurposing: Confirmatory screen for MG 63 (6-TG R) cells (AID 1347119); also: nearly all actives have a fitted effect of over 55% in size; also: potency is read from the fitted curve at half-maximal effect
Outline: as §1

[12] = qHTS of pediatric cancer cell lines to identify multiple opportunities for drug repurposing: Confirmatory screen for control Hh wild type fibroblast cells (AID 1347121); also: nearly all actives have a fitted effect of over 70% in size; also: potency is read from the fitted curve at half-maximal effect
Outline: as §1

[13] = qHTS of pediatric cancer cell lines to identify multiple opportunities for drug repurposing: Confirmatory screen for U-2 OS cells (AID 1347122); also: nearly all actives have a fitted effect of over 65% in size
Outline: as §1

[14] = qHTS of pediatric cancer cell lines to identify multiple opportunities for drug repurposing: Confirmatory screen for Rh41 cells (AID 1347123); also: nearly all actives have a fitted effect of over 60% in size
Outline: as §1

[15] = qHTS of pediatric cancer cell lines to identify multiple opportunities for drug repurposing: Confirmatory screen for RD cells (AID 1347124)
Outline: as §1

[16] = qHTS of pediatric cancer cell lines to identify multiple opportunities for drug repurposing: Confirmatory screen for Rh18 cells (AID 1347125); also: nearly all actives have a fitted effect of over 55% in size; also: potency is read from the fitted curve at half-maximal effect
Outline: as §1

[17] = qHTS of pediatric cancer cell lines to identify multiple opportunities for drug repurposing: Confirmatory screen for Rh30 cells (AID 1347126); also: nearly all actives have a fitted effect of over 55% in size
Outline: as §1

[18] = qHTS of pediatric cancer cell lines to identify multiple opportunities for drug repurposing: Confirmatory screen for OHS-50 cells (AID 1347128); also: potency is read from the fitted curve at half-maximal effect
Outline: as §1

[19] = qHTS of pediatric cancer cell lines to identify multiple opportunities for drug repurposing: Confirmatory screen for SK-N-SH cells (AID 1347129);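 also: cells exposed to compound for 48 h before viability read; nearly all actives have a fitted effect of over 60% in size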
Outline: as §1

Chain of N-terminal Xaa-Pro-Lys N-methyltransferase 1 (Homo sapiens) (Q9BV86 whole entry, looked up): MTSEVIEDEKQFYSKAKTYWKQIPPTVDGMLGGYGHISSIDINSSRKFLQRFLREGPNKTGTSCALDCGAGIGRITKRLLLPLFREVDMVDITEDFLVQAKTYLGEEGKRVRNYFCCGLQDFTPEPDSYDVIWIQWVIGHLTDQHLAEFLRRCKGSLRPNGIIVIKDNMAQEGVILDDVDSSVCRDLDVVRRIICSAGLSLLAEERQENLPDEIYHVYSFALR

With `c1ccc2c(c1)OCC(C1=NCCN1)O2` (stereo not drawn) the Potency [1] was 56200 nM (active).

For `Cc1cccc(C)c1NC1=NCCCS1`, the Potency [1] was “inactive”.

In the case of `O=P1(NCCCl)OCCCN1CCCl` (stereo not drawn), the Potency [2] is reported as “inactive”, the Potency [3] is reported as “inactive” and the Potency [4] is reported as “inactive”. For the same compound, the Potency [5] was “inactive”, the Potency [6] was “inactive” and the Potency [7] was “inactive”. For the same compound, the Potency [8] was “inactive”, the Potency [9] was “inactive” and the Potency [10] was “inactive”. The Potency [11] was “inactive”, the Potency [12] was “inactive” and the Potency [13] was “inactive”. For the same compound, the Potency [14] was “inactive”, the Potency [15] was “inactive” and the Potency [16] was “inactive”. For the same compound, the Potency [17] was “inactive”, the Potency [18] was “inactive” and the Potency [19] was “inactive”.

For `NN=C(N)N`, the Potency [1] was “inactive”.

With `Nc1ccncc1` the Potency [1] was “inactive”.

With `COc1ccc(C(CN(C)C)C2(O)CCCCC2)cc1` (stereo not drawn) the Potency [1] was “inactive”.

For `CCCN1CCC[C@@H]2Cc3[nH]ncc3C[C@H]21`, the Potency [1] was “inactive”.

For `O=c1[nH]c2ccccc2n1C1CCN(CCCC(c2ccc(F)cc2)c2ccc(F)cc2)CC1`, the Potency [1] was “inactive”.

With `CNCC(O)c1ccc(O)cc1` (stereo not drawn) the Potency [1] was “inactive”.

For `COc1ccccc1N1CCNCC1`, the Potency [1] was “inactive”.

In the case of `CC(C)CC(N(C)C)C1(c2ccc(Cl)cc2)CCC1` (stereo not drawn), the Potency [6] is reported as “inactive”, the Potency [7] is reported as “inactive” and the Potency [10] is reported as 23300 nM (active). For the same compound, the Potency [14] was “inactive”, the Potency [16] was 20800 nM (active) and the Potency [19] was “inactive”.

In the case of `C=C(C)[C@H]1Cc2c(ccc3c2O[C@@H]2COc4cc(OC)c(OC)cc4[C@@H]2C3=O)O1`, the Potency [2] is reported as 3690 nM (active), the Potency [3] is reported as 1650 nM (active) and the Potency [4] is reported as 2610 nM (active). The Potency [5] was 1170 nM (active), the Potency [7] was 293 nM (active) and the Potency [9] was 2610 nM (active). For the same compound, the Potency [10] was 329 nM (active), the Potency [11] was 32.9 nM (active) and the Potency [12] was 117 nM (active). For the same compound, the Potency [13] was “inactive”, the Potency [15] was “inactive” and the Potency [17] was “inactive”. For the same compound, the Potency [18] was 1470 nM (active).

In the case of `Cc1ccc(S(=O)(=O)N[C@@H](CCCCN)C(=O)CCl)cc1`, the Potency [1] is reported as 56200 nM (active).

For `N#CC(C#N)=Cc1ccc(O)c(O)c1`, the Potency [1] was 56200 nM (active).
